Among the data in PubChem BioAssay AID567 (The Scripps Research Institute Molecular Screening Center, 2006) are activation values, retold here.

In all, about 65,000 compounds went through this assay and about 370 (0.57%) were called active. This is one part of a sample in which actives are shown more often than they occur.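 How the source made its calls: active means activation above the screen-wide mean activation plus 3 SD (cut at about 19% in these data); inactive means the rest.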

5-hydroxytryptamine receptor 1A (Homo sapiens), sequence (P08908 whole entry, looked up): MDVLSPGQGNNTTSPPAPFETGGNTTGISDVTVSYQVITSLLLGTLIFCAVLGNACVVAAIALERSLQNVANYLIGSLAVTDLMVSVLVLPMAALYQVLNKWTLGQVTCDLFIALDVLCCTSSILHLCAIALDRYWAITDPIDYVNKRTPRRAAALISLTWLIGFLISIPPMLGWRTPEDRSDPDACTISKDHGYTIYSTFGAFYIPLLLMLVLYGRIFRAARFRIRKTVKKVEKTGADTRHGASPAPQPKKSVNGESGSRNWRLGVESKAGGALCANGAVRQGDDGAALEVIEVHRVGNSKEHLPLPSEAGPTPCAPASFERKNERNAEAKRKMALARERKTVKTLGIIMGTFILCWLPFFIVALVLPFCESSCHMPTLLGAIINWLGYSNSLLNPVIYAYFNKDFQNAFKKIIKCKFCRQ

The assay concerns the target 5-hydroxytryptamine receptor 1A (Homo sapiens) (UniProt P08908). The assay is described as follows: human 5-HT1a receptor agonists, primary screen, cell-based, CHO, Ga15 NFAT-bla reporter (AID 567).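 Further: 0% = DMSO wells and 100% = 5-CT at EC100.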 Conditions: CHO 5-HT1a Ga15 NFAT-bla reporter, FRET ratio; at 10 µM; active compounds read high.
Regarding `CCc1cccc2c(C#N)cn(CC(=O)N3CCOCC3)c12`, the activation was 60.2% (active).

As to `Cc1ccc(Cn2nnnc2CN2CCC(n3nnc4ccccc43)CC2)cc1`, the activation was -1.46% (inactive).

As to `CCOC(=O)C1CN(C)CCC1=O` (stereo not given), the activation was -3.2% (inactive).

Take `CC(=O)N(C1=NCCCS1)c1ccccc1F`: the activation was -0.07% (inactive).

With `COC(=O)C(O)(c1ccc(NC(=O)c2ccco2)c(OC)c1)C(F)(F)F` (stereo not given), the activation was -0.22% (inactive).

`CC1(C)C(c2ccccc2)=NC(c2cccnc2)=[N+]1[O-]`: the activation was 49.7% (active).

With `O=C(c1cc2nc(-c3ccccc3)cc(-c3ccccc3)n2n1)N1CCC2(CC1)OCCO2`, the activation is 0.72% (inactive).

Take `O=C(c1cc(-c2ccncc2)nc2ccccc12)N1CCC2(CC1)OCCO2`: the activation was -2.03% (inactive).

In the case of `CC(=O)N1CN2CN(C(C)=O)CC(C(=O)c3ccc(Br)cc3)(C2)C1`, the activation was 0.98% (inactive).

Regarding `Fc1cccc(F)c1CN1CCN(Cc2c(F)cccc2F)CC1`, the activation was -2.86% (inactive).

Take `Cc1ccc2c(c1)C1CN(C)CCC1N2C(=O)Cn1nnc(-c2ccccc2F)n1` (stereo not given): the activation was 1.76% (inactive).

Regarding `COC(=O)C(c1ccccc1)N1CCCCCC1` (stereo not given), the activation is 1.53% (inactive).

Consider `Cc1cccc(-n2c(C)nc3cc(C(=O)N4CCC5(CC4)OCCO5)ccc32)c1`, for which the activation is 27.3% (active).

As for `O=C(O)C1CSC(c2cccnc2)N1` (stereo not given), the activation is -3.3% (inactive).

Consider `CN1CCN(Cc2ccccc2C(F)(F)F)CC1`, for which the activation was -1.3% (inactive).
